The values below come from PubChem BioAssay (EPA / NIEHS).

Read-out in assay [1]: Macrophage colony-stimulating factor (MCSF), CSF1 (gene 1435)
Kind of assay: BSK_hDFCGF_MCSF: BioMAP Diversity Plus: hDFCGF Assay for Macrophage colony-stimulating factor (MCSF) Biomarker Activity (AID 2283060). As to conditions: primary human foreskin fibroblasts; actives raise or lower the signal. The method, boiled down:
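Primary human foreskin fibroblasts dosed with chemical; 24 h later, M-CSF quantified by ELISA; curves fitted in both directions vs DMSO negative control.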

A short description of assay [2]: BSK_hDFCGF_SRB: Viability Assessment in the BioMAP Diversity Plus: hDFCGF Assay (AID 2283061).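 Note: cells exposed to compound for 24 h before the read.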 Conditions: primary human foreskin fibroblasts. The method, boiled down: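 Readout is SRB absorbance at 560 nm, reflecting total protein in parallel cultures of human foreskin fibroblasts harvested 24 h after chemical dosing. Activity was fitted bidirectionally relative to DMSO.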

Read-out in assay [3]: TIMP metallopeptidase inhibitor 1 (TIMP1), TIMP1 (gene 7076)
Kind of assay: BSK_hDFCGF_TIMP1: BioMAP Diversity Plus: hDFCGF Assay for TIMP metallopeptidase inhibitor 1 (TIMP1) Biomarker Activity (AID 2283062). Conditions: primary human foreskin fibroblasts; actives raise or lower the signal. An outline of the steps:
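Human skin fibroblasts (primary), hDFCGF system; compound exposure 24 h; TIMP-1 by ELISA; bidirectional fit vs DMSO negative control; overt cytotoxicity by SRB in parallel wells.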

Read-out in assay [4]: Monokine induced gamma interferon (MIG), CXCL9 (gene 4283)
Kind of assay: BSK_hDFCGF_MIG: BioMAP Diversity Plus: hDFCGF Assay for Monokine induced gamma interferon (MIG) Biomarker Activity (AID 2283063). Conditions: primary human foreskin fibroblasts; actives raise or lower the signal. The method, boiled down: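 Chemicals were added to primary human foreskin fibroblast cultures, which were sampled 24 h later. MIG levels were then quantified by ELISA and responses fitted in both directions relative to DMSO.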

Read-out in assay [5]: Matrix Metallopeptidase 1 (MMP1), MMP1 (gene 4312)
Kind of assay: BSK_hDFCGF_MMP1: BioMAP Diversity Plus: hDFCGF Assay for Matrix Metallopeptidase 1 (MMP1) Biomarker Activity (AID 2283064). As to conditions: primary human foreskin fibroblasts; actives raise or lower the signal. The method, boiled down:
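Primary human foreskin fibroblasts in the hDFCGF system were dosed with test chemical, and MMP1 was measured by ELISA 24 h later. Values come from bidirectional curve fitting against the DMSO baseline.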

Read-out in assay [6]: Vascular cell adhesion molecule 1 (VCAM1), VCAM1 (gene 7412)
Kind of assay: BSK_hDFCGF_VCAM1: BioMAP Diversity Plus: hDFCGF Assay for Vascular cell adhesion molecule 1 (VCAM1) Biomarker Activity (AID 2283065).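 For AC50: VCAM-1 protein level quantified by ELISA after 24 h chemical exposure.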 As to conditions: primary human foreskin fibroblasts; actives raise or lower the signal. The method, boiled down: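 Human foreskin fibroblast primary cells, chemical exposure 24 h; VCAM-1 by ELISA; bidirectional fit, DMSO = negative control/baseline.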

Read-out in assay [7]: Plasminogen activator inhibitor-1 (PAI1), SERPINE1 (gene 5054)
Kind of assay: BSK_hDFCGF_PAI1: BioMAP Diversity Plus: hDFCGF Assay for Plasminogen activator inhibitor-1 (PAI1) Biomarker Activity (AID 2283066). Conditions: primary human foreskin fibroblasts; actives raise or lower the signal. The method, boiled down:
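PAI-1 levels, determined by ELISA, served as the endpoint in human foreskin fibroblast cultures exposed to compound for 24 h, with DMSO as baseline.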

Read-out in assay [8]: Intercellular Adhesion Molecule 1 (ICAM1), ICAM1 (gene 3383)
Kind of assay: BSK_KF3CT_ICAM1: BioMAP Diversity Plus: KF3CT Assay for Intercellular Adhesion Molecule 1 (ICAM1) Biomarker Activity (AID 2283067). Conditions: primary human keratinocytes with fibroblasts; actives raise or lower the signal. The method, boiled down:
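ICAM-1 levels are measured by ELISA 24 h after dosing a primary human co-culture of keratinocytes and foreskin fibroblasts. Activity in either direction is fitted relative to DMSO vehicle.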

Read-out in assay [9]: Interferon-gamma inducible Protein 10 (IP10), CXCL10 (gene 3627)
Kind of assay: BSK_KF3CT_IP10: BioMAP Diversity Plus: KF3CT Assay for Interferon-gamma inducible Protein 10 (IP10) Biomarker Activity (AID 2283068). As to conditions: primary human keratinocytes with fibroblasts; actives raise or lower the signal. An outline of the steps:
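ELISA read-out of IP-10 after 24 h chemical dosing of human skin primary co-culture (keratinocytes, foreskin fibroblasts). Gain or loss of signal relative to DMSO, bidirectional curve fit.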

Assay [10] is described as follows: BSK_KF3CT_SRB: Viability Assessment in the BioMAP Diversity Plus: KF3CT Assay (AID 2283069).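 Note: total protein by sulforhodamine B staining as a cytotoxicity measure; read 24 h after compound addition.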 Conditions: primary human keratinocytes with fibroblasts. The method, boiled down:
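Human primary keratinocyte plus foreskin fibroblast co-culture exposed to chemicals for 24 h. Total protein measured by 0.1% sulforhodamine B staining after 10% TCA fixation, read at 560 nm; bidirectional fitting versus DMSO baseline.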

Read-out in assay [11]: Interleukin-1 alpha (IL1a), IL1A (gene 3552)
Kind of assay: BSK_KF3CT_IL1a: BioMAP Diversity Plus: KF3CT Assay for Interleukin-1 alpha (IL1a) Biomarker Activity (AID 2283070). Conditions: primary human keratinocytes with fibroblasts; actives raise or lower the signal. The method, boiled down:
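Human keratinocyte plus foreskin fibroblast primary co-culture, sampled 24 h after chemical dosing. IL-1a measured by ELISA; responses fitted bidirectionally against DMSO baseline (negative control), so gain or loss of signal both count.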

Read-out in assay [12]: TIMP metallopeptidase inhibitor 2 (TIMP2), TIMP2 (gene 7077)
Kind of assay: BSK_KF3CT_TIMP2: BioMAP Diversity Plus: KF3CT Assay for TIMP metallopeptidase inhibitor 2 (TIMP2) Biomarker Activity (AID 2283071). Conditions: primary human keratinocytes with fibroblasts; actives raise or lower the signal. The method, boiled down: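 Keratinocyte–fibroblast co-culture, 24 h exposure; TIMP-2 ELISA, DMSO-normalised bidirectional fit. Parallel SRB (0.1%, TCA-fixed, 560 nm) total-protein staining gauges cytotoxicity.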

Read-out in assay [13]: Matrix Metallopeptidase 9 (MMP9), MMP9 (gene 4318)
Kind of assay: BSK_KF3CT_MMP9: BioMAP Diversity Plus: KF3CT Assay for Matrix Metallopeptidase 9 (MMP9) Biomarker Activity (AID 2283074).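 For AC50: MMP9 protein level quantified by ELISA in the co-culture.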 As to conditions: primary human keratinocytes with fibroblasts; actives raise or lower the signal. An outline of the steps: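 Keratinocyte plus foreskin fibroblast human primary skin co-culture was dosed with chemical and MMP-9 was quantified by ELISA 24 h later. Bidirectional curve fitting used DMSO as negative control and activity baseline.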

Read-out in assay [14]: urokinase plasminogen activator (uPA), PLAU (gene 5328)
Kind of assay: BSK_KF3CT_uPA: BioMAP Diversity Plus: KF3CT Assay for urokinase plasminogen activator (uPA) Biomarker Activity (AID 2283075). As to conditions: primary human keratinocytes with fibroblasts; actives raise or lower the signal. An outline of the steps:
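Human keratinocyte plus foreskin fibroblast primary co-culture exposed to chemical for 24 h. uPA levels were quantified by ELISA, and activity was fitted bidirectionally against a DMSO negative-control baseline.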

Read-out in assay [15]: CD40, CD40 (gene 958)
Kind of assay: BSK_LPS_CD40: BioMAP Diversity Plus: LPS Assay for CD40 Biomarker Activity (AID 2283076). As to conditions: primary human HUVEC with PBMC; actives raise or lower the signal. An outline of the steps: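 Cells were dosed, incubated 24 h, then assayed for CD40 by ELISA. Gain or loss of signal was analysed relative to DMSO controls. The culture paired human umbilical vein endothelium with peripheral blood mononuclear cells.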

Read-out in assay [16]: E-selectin (Homo sapiens) (UniProt P16581)
Kind of assay: BSK_LPS_Eselectin: BioMAP Diversity Plus: LPS Assay for Eselectin Biomarker Activity (AID 2283077). Conditions: primary human HUVEC with PBMC; actives raise or lower the signal. An outline of the steps:
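Primary human vascular co-culture (endothelium plus PBMC) was dosed with chemical, then E-selectin quantified by ELISA at 24 h. Endpoint values derive from bidirectional curve fitting relative to DMSO.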

Read-out in assay [17]: Interleukin-8 (IL8), CXCL8 (gene 3576)
Kind of assay: BSK_LPS_IL8: BioMAP Diversity Plus: LPS Assay for Interleukin-8 (IL8) Biomarker Activity (AID 2283078). As to conditions: primary human HUVEC with PBMC; actives raise or lower the signal. The method, boiled down:
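Readout is IL-8 by ELISA, taken 24 h after compounds were added to LPS-stimulated endothelial/PBMC co-cultures. Both increases and decreases relative to DMSO control were scored through bidirectional fitting.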

Assay [18] in a line: BSK_LPS_SRB: Viability Assessment in the BioMAP Diversity Plus: LPS Assay (AID 2283079).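 Note: total protein by sulforhodamine B absorbance as a cytotoxicity measure; measured one day after compound addition.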 Conditions: primary human HUVEC with PBMC. An outline of the steps: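 Readout is SRB absorbance at 560 nm (0.1% stain, TCA-fixed parallel cultures) as a total-protein cytotoxicity measure. Cells: primary human umbilical vein endothelium plus peripheral blood mononuclear cells, 24 h after chemical exposure; DMSO served as baseline.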

Read-out in assay [19]: Interleukin-1 alpha (IL1a), IL1A (gene 3552)
Kind of assay: BSK_LPS_IL1a: BioMAP Diversity Plus: LPS Assay for Interleukin-1 alpha (IL1a) Biomarker Activity (AID 2283080). Conditions: primary human HUVEC with PBMC; actives raise or lower the signal. The method, boiled down: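 ELISA read-out of IL-1 alpha from a human primary vascular co-culture (endothelium plus PBMC) under LPS, sampled 24 hours post-dosing. Activity was fitted in both directions relative to DMSO controls.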

The source made the active and inactive calls. Rule for the calls: active = hit-call score of the fitted dose curve at least 0.9, where 1 is the maximum; inactive = score below 0.9.

E-selectin (Homo sapiens), sequence (P16581 whole entry, looked up): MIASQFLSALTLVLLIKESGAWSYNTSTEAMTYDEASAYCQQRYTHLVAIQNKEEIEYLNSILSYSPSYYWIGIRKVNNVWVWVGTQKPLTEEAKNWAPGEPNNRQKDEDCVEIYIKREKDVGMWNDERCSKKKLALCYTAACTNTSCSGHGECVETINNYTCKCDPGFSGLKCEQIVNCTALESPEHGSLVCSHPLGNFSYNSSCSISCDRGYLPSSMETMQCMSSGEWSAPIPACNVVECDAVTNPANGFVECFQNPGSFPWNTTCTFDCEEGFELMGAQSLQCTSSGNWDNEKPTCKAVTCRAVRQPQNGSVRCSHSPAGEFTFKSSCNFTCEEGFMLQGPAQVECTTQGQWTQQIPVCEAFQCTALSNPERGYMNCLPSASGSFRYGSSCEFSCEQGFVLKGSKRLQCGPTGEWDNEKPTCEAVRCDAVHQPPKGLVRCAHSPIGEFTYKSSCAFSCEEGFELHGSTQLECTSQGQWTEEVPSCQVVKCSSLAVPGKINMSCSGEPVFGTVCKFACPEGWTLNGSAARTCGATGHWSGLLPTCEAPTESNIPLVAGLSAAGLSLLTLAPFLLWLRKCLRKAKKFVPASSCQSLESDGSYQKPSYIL

Consider `NCC(F)(F)C(F)(F)C(F)(F)C(F)(F)C(F)(F)C(F)(F)C(F)(F)C(F)(F)F`, for which the result in assay [1], in [2], in [3], in assay [4], in assay [5] and in [6] was inactive. For the same molecule, the outcome in assay [7], in assay [8], in assay [9], in [10], in assay [11] and in assay [12] was inactive. For the same molecule, the result in assay [13], in [14], in [15], in assay [16], in assay [17] and in assay [18] was inactive. Besides, the outcome in assay [19] was inactive.

Regarding `O=S(=O)(O)CCC(F)(F)C(F)(F)C(F)(F)C(F)(F)F`, the result in [1], in assay [2], in [3], in assay [4], in [5] and in [6] was inactive. The result in [7], in [8], in assay [9], in [10], in assay [11] and in [12] was inactive. Besides, the outcome in [13], in [14], in assay [15], in assay [16], in assay [17] and in assay [18] was inactive. For the same molecule, the outcome in assay [19] was inactive.

As for `O=C1C=CC(=O)N1c1ccc(Cc2ccc(N3C(=O)C=CC3=O)cc2)cc1`, the AC50 in assay [1] was 2 µM (active); in [2], 1.91 µM (active); in [3], 2.7 µM (active); in assay [4], 3.48 µM (active); in assay [5], 1.99 µM (active); in assay [6], 1.5 µM (active). Moreover, the AC50 is 2.48 µM (active) in assay [7]; 3.64 µM (active) in assay [8]; 6.7 µM (active) in assay [9]; 1.97 µM (active) in assay [10]; 2.69 µM (active) in assay [11]; 2.2 µM (active) in [12]. The AC50 in [13] is 5.44 µM (active); in assay [14], 5.55 µM (active); in assay [15], 10.4 µM (active); in assay [16] it was 12.4 µM (active); in [17] it was 20 µM (active); in [18] it was 14.6 µM (active). Further, the AC50 in [19] is 8.38 µM (active).

Regarding `CCOC(C=C(C)CCC=C(C)C)OCC`, the AC50 in assay [1] was 32.8 µM (active); in [2] it was 33.2 µM (active); in assay [3] it was 20 µM (active); in assay [4], 27.3 µM (active); in assay [5], 32.4 µM (active); in assay [6], 20 µM (active). Besides, the half-maximal activity concentration (AC50) in [7] is 20 µM (active); in assay [9], 34.5 µM (active); in [10], 34.8 µM (active); in [11], 26 µM (active); in assay [12], 31.2 µM (active); in assay [13], 20 µM (active). Also, the AC50 was 3.97 µM (active) in assay [14]; 30 µM (active) in assay [15]; 35 µM (active) in assay [16]; 31.9 µM (active) in assay [18]; 32.9 µM (active) in [19]. The result in assay [8] and in [17] was inactive.

`O=C(O)C(F)(F)C(F)(F)C(F)(F)OC(F)(F)F`: the outcome in [1], in assay [2], in [3], in assay [4], in assay [5] and in assay [6] was inactive. Besides, the result in assay [7], in [8], in [9], in assay [10], in [11] and in assay [12] was inactive. Also, the result in assay [13], in assay [14], in assay [15], in assay [16], in assay [17] and in [18] was inactive. For the same molecule, the result in assay [19] was inactive.

As for `NC(=O)C(F)(F)C(F)(F)C(F)(F)F`, the outcome in assay [1], in assay [2], in assay [3], in assay [4], in [5] and in assay [6] was inactive. Also, the outcome in assay [7], in [8], in assay [9], in [10], in assay [11] and in assay [12] was inactive. Besides, the outcome in [13], in assay [14], in [15], in assay [16], in assay [17] and in [18] was inactive. Moreover, the result in assay [19] was inactive.

In general, AC50 refers to the midpoint of the concentration-response curve, whichever way the signal moves.
